This note sets out measurements from PubChem BioAssay.

Results filed as inconclusive are left out. For part of these data: Results with a measured potency or affinity are listed apart. Activity calls are given as the source filed them. Unless noted, no rule for the calls is given here.

The nature of assay [1]: MELAS cybrid and Rieske KO viability enhancers – cell-based, MELAS cybrids, Rieske KO mouse fibroblasts, CellTiter-Glo, primary screen (AID 1508586;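 active = mean z-score across replicates of 1.96 or higher in either the MELAS or the Rieske mutant cell line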;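 also: z relative to plate mean and SD of compound and empty wells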). The conditions noted are these: low glucose.
Assay [2] in a line: chitosan synthesis blockers in C. neoformans – flow cytometry, Cibacron Brilliant Red staining (AID 1347148).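 Also: compound exposure lasted three days at 37 degrees C.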 Conditions: Cryptococcus neoformans chitosan, stronger effect = lower value; at 10 µM unless noted. A general note: A flow cytometer gives signals particle by particle.
The test system of assay [3] is Hepatitis C virus NS3 helicase. Briefly: blockers of NS3h binding to ssDNA – biochemical, fluorescence polarization, LOPAC1280 library, primary screen (AID 687035; in the data active = inhibition above about 37%). The conditions noted are these: Purified HCV NS3 helicase, Cy5-dT15 ssDNA binding fluorescence polarization; stronger effect = higher value; concentration not given here. For orientation: Polarisation of emitted light reports the rotation of a fluorescent probe.

A short description of assay [4]: compounds altering Cy5-DNA-NS3h complex signal – biochemical, LOPAC1280, artefact control for HCV NS3 helicase inhibitor project (AID 687037). Conditions: Cy5-DNA-NS3h complex fluorescence interference counterscreen. Background: The purpose of a counterscreen is to sort out artefacts and off-target activity.
A short description of assay [5]: blockers of cellular phospholipid synthesis – cell-based, LOPAC library, screen 4, primary screen (AID 1347384). The conditions noted are these: animal cells, phospholipid biosynthesis inhibition screen; at 10 µM.
Assay [6] deals with NAD(+) hydrolase SARM1 (Homo sapiens) (UniProt Q6SZW1). Briefly: blocking NAD cleavage by SARM1 SAM-TIR – cell lysate, NAD-Glo luminescence (AID 1508614;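 active = compound whose remaining NAD level is above about 45 nM, limit read from the data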;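 also: higher remaining NAD means stronger inhibition of SARM1 NADase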). Conditions: SAM-TIR HEK293T lysate NADase, at 1 µM, stronger effect = higher value.
For assay [7], the target named is Mitogen-activated protein kinase 7 (Homo sapiens) (UniProt Q13164). The experiment in a line: Gal4-ERK5 driven luciferase induction – cell-based, HTS, primary screen (AID 1508626;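 active = luciferase signal above three times the same-plate solvent-only control wells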;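 also: luciferase driven by Gal4-ERK5 fusion binding five Gal4 sites before minimal TATA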). The conditions noted are these: HeLa Gal4-ERK5 transactivation, 18 h, at 5 µM, stronger effect = higher value.
A short description of assay [8]: compounds altering circadian rhythm period length – cell-based, LOPAC library, luminescence reporter (AID 2774).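 Also: values are relative to mean of DMSO wells on each plate.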 Conditions: circadian reporter cells, at 7 µM, actives lie on both sides.
Assay [9] concerns the target ATP-dependent translocase ABCB1 (Homo sapiens) (UniProt P08183). The experiment in a line: P-glycoprotein substrate transport blockade – cell-based (AID 377; in the data active = fluorescence slope change above about 50%). The conditions noted are these: MDR1-expressing cells, fluorescent substrate accumulation slope; stronger effect = higher value; concentration not given here.
A short description of assay [10]: blockers of polyQ-driven CASP3 activation – cell-based (AID 1583). The conditions noted are these: polyglutamine-induced caspase-3 activation, cell assay; stronger effect = higher value;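 tested at 10 µM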.
Assay [11] can be described thus: yeast 75Q aggregation reduction – 75Q-TubU reporter (AID 1593). The conditions noted are these: Yeast 75Q polyglutamine aggregation reporter.
A short description of assay [12]: restoration of touch response, mutant HTT neurons – whole organism, C. elegans mechanosensory neurons, N-terminal huntingtin (AID 1599). Conditions: C. elegans polyQ-huntingtin mechanosensory neurons, stronger effect = higher value.
Assay [13] in a line: blockers of cytochrome c efflux from mitochondria – biochemical, purified mitochondria (AID 1603).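 Also: mouse liver mitochondria challenged with calcium chloride; signal normalized to the plate average as 100%.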 Conditions: stronger effect = lower value.
Assay [14] in a line: polyglutamine aggregate formation blockers (AID 1604). Conditions: polyglutamine-induced protein aggregation inhibition assay; stronger effect = higher value; tested at 2.5 µM.
Assay [15] can be described thus: glutamate transport activators, MN-1 cells, MN-1 cell line (AID 1612).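 Also: tested at 1 µM final; 0% = mean of DMSO vehicle wells on each plate; positive means more glutamate uptake than control and negative means less.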 Conditions: MN-1 motor neuron cells, stronger effect = higher value.
Assay [16] in a line: GFP-Q80 aggregate reduction, neuronal-like cells, cell-based, NGF-treated PC12, GFPQ80 (AID 1614).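 Also: lower means fewer inclusions and 0 means no inclusions at all.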 The conditions noted are these: PC12 NGF-treated GFP-polyQ80 inclusion reduction.
A short description of assay [17]: 75Q-TubH aggregate inhibition, S. cerevisiae, yeast (AID 1616). Conditions: S. cerevisiae 75Q-TubH polyglutamine aggregation suppression; stronger effect = higher value.
A short description of assay [18]: compounds altering viability of human ES cells (AID 493140).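 Also: cells exposed to compounds for four days before counting.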 Conditions: human embryonic stem cell survival screen; stronger effect = higher value.
Assay [19] can be described thus: P. berghei load reduction in hepatocytes – cell-based, HepG2, luciferase luminescence, HepG2 viability, primary screen (AID 624349; in the data active = parasite load remaining mostly below about 12%, no sharp cut-off; inactive = mostly above about 10%;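 also: 100% = mean of DMSO negative control wells on the same plate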). The conditions noted are these: P. berghei liver stage in HepG2, luciferase luminescence, concentration not given here; parasite load remaining: stronger effect = lower value; viability: measured here: HepG2 viability without parasites.
The mark [20] stands for this setting: MELAS cybrid survival, CellTiter-Glo 48 h, stronger effect = higher value.
The mark [21] stands for this setting: Rieske KO mouse fibroblast survival, CellTiter-Glo 72 h.

Chain of Mitogen-activated protein kinase 7 (Homo sapiens) (Q13164 whole entry, looked up, the tested form may be a part): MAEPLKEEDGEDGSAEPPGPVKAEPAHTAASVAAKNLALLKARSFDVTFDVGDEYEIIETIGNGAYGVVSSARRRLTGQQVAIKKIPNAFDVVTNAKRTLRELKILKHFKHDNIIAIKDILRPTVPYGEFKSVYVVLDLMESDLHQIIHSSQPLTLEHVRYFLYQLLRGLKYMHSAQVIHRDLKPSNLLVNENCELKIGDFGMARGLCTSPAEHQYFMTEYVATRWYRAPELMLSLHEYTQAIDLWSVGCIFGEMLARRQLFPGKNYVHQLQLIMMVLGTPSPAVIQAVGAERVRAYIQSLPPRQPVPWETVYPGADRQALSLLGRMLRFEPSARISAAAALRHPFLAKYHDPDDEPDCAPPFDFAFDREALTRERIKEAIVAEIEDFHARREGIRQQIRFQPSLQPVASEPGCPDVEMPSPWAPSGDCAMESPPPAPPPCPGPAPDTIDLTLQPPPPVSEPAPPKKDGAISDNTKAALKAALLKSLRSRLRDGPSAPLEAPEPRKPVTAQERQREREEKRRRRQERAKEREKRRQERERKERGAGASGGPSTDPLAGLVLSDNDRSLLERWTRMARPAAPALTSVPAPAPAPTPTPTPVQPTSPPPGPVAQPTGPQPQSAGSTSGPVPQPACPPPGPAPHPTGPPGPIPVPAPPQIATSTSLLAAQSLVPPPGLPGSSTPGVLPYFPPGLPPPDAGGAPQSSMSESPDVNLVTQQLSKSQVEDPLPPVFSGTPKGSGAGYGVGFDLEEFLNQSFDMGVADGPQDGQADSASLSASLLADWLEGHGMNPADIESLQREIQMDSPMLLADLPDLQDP
Chain of ATP-dependent translocase ABCB1 (Homo sapiens) (P08183 whole entry, looked up): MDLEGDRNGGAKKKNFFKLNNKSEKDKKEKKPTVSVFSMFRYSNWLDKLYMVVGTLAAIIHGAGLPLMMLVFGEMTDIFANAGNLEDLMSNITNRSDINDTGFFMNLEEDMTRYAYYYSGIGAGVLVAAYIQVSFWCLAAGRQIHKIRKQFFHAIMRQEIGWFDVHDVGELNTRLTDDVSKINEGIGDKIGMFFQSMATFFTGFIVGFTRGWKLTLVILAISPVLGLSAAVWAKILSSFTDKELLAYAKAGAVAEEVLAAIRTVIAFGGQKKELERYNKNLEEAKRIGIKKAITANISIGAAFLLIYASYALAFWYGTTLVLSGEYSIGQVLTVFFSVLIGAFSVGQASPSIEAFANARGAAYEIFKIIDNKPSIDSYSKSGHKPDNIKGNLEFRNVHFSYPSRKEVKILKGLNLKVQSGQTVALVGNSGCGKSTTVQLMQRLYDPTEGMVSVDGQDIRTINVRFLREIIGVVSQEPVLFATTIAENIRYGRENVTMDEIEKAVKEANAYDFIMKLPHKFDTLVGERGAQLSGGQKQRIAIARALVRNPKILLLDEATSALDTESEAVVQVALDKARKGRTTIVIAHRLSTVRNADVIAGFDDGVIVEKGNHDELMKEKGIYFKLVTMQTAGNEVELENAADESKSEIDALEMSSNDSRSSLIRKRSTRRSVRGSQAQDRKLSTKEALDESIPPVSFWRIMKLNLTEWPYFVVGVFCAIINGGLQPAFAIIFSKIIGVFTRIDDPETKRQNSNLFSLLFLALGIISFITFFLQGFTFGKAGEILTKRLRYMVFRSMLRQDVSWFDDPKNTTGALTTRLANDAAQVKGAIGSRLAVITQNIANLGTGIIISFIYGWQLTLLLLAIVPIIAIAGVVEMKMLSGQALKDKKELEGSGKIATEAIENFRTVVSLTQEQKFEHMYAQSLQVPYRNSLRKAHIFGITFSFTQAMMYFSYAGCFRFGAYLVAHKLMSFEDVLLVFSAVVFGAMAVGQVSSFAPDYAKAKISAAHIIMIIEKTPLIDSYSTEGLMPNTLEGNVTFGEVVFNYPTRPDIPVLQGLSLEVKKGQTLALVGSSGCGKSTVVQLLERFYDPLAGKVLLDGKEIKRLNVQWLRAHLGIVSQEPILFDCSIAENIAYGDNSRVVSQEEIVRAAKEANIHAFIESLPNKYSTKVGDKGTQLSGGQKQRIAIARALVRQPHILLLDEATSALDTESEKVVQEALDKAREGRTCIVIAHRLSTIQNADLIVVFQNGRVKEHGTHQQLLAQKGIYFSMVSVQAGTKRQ
Chain of NAD(+) hydrolase SARM1 (Homo sapiens) (Q6SZW1 whole entry, looked up, the tested form may be a part): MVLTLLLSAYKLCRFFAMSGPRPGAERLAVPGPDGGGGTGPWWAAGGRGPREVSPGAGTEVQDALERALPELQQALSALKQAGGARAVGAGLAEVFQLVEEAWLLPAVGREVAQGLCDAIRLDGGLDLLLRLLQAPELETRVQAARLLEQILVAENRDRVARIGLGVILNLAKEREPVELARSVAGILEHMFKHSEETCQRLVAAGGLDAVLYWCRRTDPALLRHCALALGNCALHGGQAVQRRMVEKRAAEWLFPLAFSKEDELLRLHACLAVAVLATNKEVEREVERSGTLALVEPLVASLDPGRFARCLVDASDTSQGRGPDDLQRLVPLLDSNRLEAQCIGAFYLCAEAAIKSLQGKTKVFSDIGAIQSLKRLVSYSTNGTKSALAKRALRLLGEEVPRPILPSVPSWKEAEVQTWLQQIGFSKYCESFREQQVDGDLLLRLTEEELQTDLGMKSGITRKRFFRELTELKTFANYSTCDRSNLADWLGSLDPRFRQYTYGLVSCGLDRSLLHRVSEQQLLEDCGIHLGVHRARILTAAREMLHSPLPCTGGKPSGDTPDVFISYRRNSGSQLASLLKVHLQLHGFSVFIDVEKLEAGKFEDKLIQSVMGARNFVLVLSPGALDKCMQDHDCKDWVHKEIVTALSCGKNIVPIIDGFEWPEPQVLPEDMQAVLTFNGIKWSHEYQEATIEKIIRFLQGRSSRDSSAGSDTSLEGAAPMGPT

Consider `CCN(CC)C(C)C(=O)c1ccccc1` (centres undefined), for which the values for the z-score in [1] (setting [20]) and in assay [1] (setting [21]) were 0.648 (inactive) and -0.333, respectively.
For `C[C@@]1(CO)[C@H]2CC[C@@H]3C[C@H]4C[C@@]3(CC[C@@]4(O)CO)[C@]2(C)CC[C@@H]1O`, the fold fluorescence in [2] is 13 [at 147.7 µM] (inactive).
By inhibition is commonly meant the relative decrease from the control value, in per cent. As to `C[C@H]1C2Cc3ccc(O)cc3[C@@]1(C)CCN2CC1CC1`, in assay [3], the inhibition was 0% (inactive). In [4], the fluorescence ratio (interference) was 1 (inactive). In [5], the compound was classed as inactive.
For `COc1ccc(C(=O)OC2CCC3(C)C4CCC5C6(O)CC(O)C7(O)C(CN8CC(C)CCC8C7(C)O)C6(O)CC53OC24O)cc1OC` (centres undefined), in [2], the fold fluorescence was 11.6 [at 74.2 µM] (inactive).
For `CC(=O)O[C@H]1C[C@H](O[C@H]2[C@@H](O)C[C@H](O[C@H]3[C@@H](O)C[C@H](O[C@H]4CC[C@@]5(C)[C@H](CC[C@@H]6[C@@H]5C[C@@H](O)[C@]5(C)[C@@H](C7=CC(=O)OC7)CC[C@]65O)C4)O[C@@H]3C)O[C@@H]2C)O[C@H](C)[C@H]1O[C@@H]1O[C@H](CO)[C@@H](O)[C@H](O)[C@H]1O`, the figures for the z-score in assay [1] (setting [20]) and in assay [1] (setting [21]) were 2.15 (active) and 0.322, respectively. Besides, the remaining NAD in [6] was 10 nM (inactive). For the same compound, in assay [7], the luciferase signal was 44 AU (inactive).
For `C=C(C)[C@@H]1O[C@@H]2CC[C@]3(C)[C@](O)(CC[C@@H]4[C@H]5OC(C)(C)[C@@H]6C[C@H]7C(=C)Cc8c(Cl)cc9[nH]c(c5c9c8[C@]76O)[C@]43C)[C@@]23O[C@H]3[C@@H]1O`, the fold fluorescence in assay [2] is 6.21 [at 78.8 µM] (inactive).
For the compound `C#CCN(C)[C@@H](C)Cc1ccccc1`, in assay [8], the period change is 0.185 h (inactive). For the same compound, the fold fluorescence in assay [2] was 5.04 [at 267 µM] (inactive).
`CCCC[C@H](C)[C@H](OC(=O)C[C@H](CC(=O)O)C(=O)O)[C@@H](C[C@H](C)C[C@@H](O)CCCC[C@H](O)C[C@@H](O)[C@@H](C)N)OC(=O)C[C@@H](CC(=O)O)C(=O)O`: in assay [2], the fold fluorescence is 2.99 [at 69.3 µM] (inactive).
`Cc1c(C(=O)c2cccc3ccccc23)c2cccc3c2n1[C@@H](CN1CCOCC1)CO3`: in assay [2], the fold fluorescence was 4.51 (inactive).
Turning to `CC(N)C(O)c1ccccc1` (centres undefined), the fluorescence slope change in [9] is 4.9% (inactive). Besides, in assay [10], the inhibition is -49.8%. Also, in assay [11], the score was 1.3. In [12], the rescue above control was -2.3. The cytochrome c release ratio in assay [13] amounted to 0.86. Besides, the inhibition of aggregation in assay [14] stood at 86.1%. The glutamate uptake change in [15] was 4.9%. In assay [16], this compound registered an inclusion score of 2. Besides, the aggregation suppression score in assay [17] came out at 1.78.
In general, viability refers to a read-out of living cells in per cent, often relative to untreated cells. In the case of `C[N+]1([O-])[C@@H]2CC[C@H]1CC(OC(=O)C(CO)c1ccccc1)C2` (some centres undefined), the fluorescence slope change in [9] was 74.3% (active). Besides, in assay [18], the survival is 35.2 (inactive). In assay [19], the parasite load remaining was 113% (inactive) and the viability is 87.7%.
Regarding `CC(N)Cc1ccc2c(c1)OCO2` (centres undefined), the inhibition in assay [10] was -14.9%. In assay [11], the score was found to be 1.01. The compound also displayed a rescue above control in assay [12] of -3.14. Further, the cytochrome c release ratio in [13] is 1. This compound showed an inhibition of aggregation in assay [14] of 21.1%. In addition, the glutamate uptake change in [15] was -7.15%. The inclusion score in [16] was found to be 2. In assay [17], the aggregation suppression score was found to be 1.15.
Regarding `O=c1ccc2cc(O[C@@H]3OC(CO)[C@@H](O)[C@@H](O)C3O)c(O)cc2o1` (some centres undefined), the survival in assay [18] is 4.42 (inactive). Besides, the luciferase signal in assay [7] is 48 AU (inactive).
On to `CCOC(=O)C1(c2ccccc2)CCN(C)CC1`, for which the inhibition in [10] worked out at 15%. Also, the score in assay [11] was 1.03. The rescue above control in assay [12] turned out to be 5.54. In [13], the cytochrome c release ratio was 0.93. In addition, the inhibition of aggregation in assay [14] came out at 7.48%. Besides, in [15], the glutamate uptake change came to 5.98%. For the same compound, the inclusion score in [16] is 2. This compound gave an aggregation suppression score in assay [17] of 1.14.
On to `O=C1Nc2ccc(Cl)cc2C(c2ccccc2)=NC1O` (centres undefined), for which the inhibition in [10] is -2.46%. In assay [11], this compound yielded a score of 1.01. Moreover, the rescue above control in [12] is -7.17. In addition, the cytochrome c release ratio in assay [13] came to 1.14. In [14], this compound registered an inhibition of aggregation of 32%. Moreover, in assay [15], the glutamate uptake change was 0.27%. Moreover, in assay [17], the aggregation suppression score is 0.898.
